Screens: PubChem, National Center for Advancing Translational Sciences (NCATS)
Only some compounds are listed: those with a hit (about 21% of all), similar ones and a draw of the others.
Pf growth 96h: inhibits malaria parasite growth, 96 h; Potency, µM (series often up to 28.7 µM), hits mostly inhibitors; hit rate 6.9% among 320,000; AID 504834; P. falciparum luciferase reporter growth, 96 h
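P. falciparum expressing integrated firefly luciferase, in erythrocytes at 2% hematocrit, 0.05% parasitemia, incubated with compounds 96 h at 37 C, 5% CO2. Growth inhibition read as loss of luminescence; two-generation exposure targets delayed-death apicoplast inhibitors.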
Shiga inhibitor: blocks Shiga toxin action in Vero cells | Vero cells, Shiga toxin protein synthesis inhibition reporter | inhibition, % at 38.7 µM | hit rate 9.2% among 290,000 | AID 2315; in the data active means inhibition mostly above about 28%, no sharp cut-off; inactive means mostly below about 43%
HCV inh: blocks hepatitis C virus; Potency, µM (top dose mostly 41.8 µM), actives largely listed as inhibitors; AID 651820; hit rate 3.4% among 340,000; Huh7.5.1 HCVcc-Cre infection, luciferase reporter, 44 h
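Infectious HCV cell culture screen: compound-treated cells (1,000/well, pre-plated 4 h) are infected with HCVcc-Cre at roughly 0.5 moi and grown 44 h. Infection is quantified by luciferase signal after 15 min substrate incubation at room temperature.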
AMA1-RON2 inh: AMA1-RON2 (P. falciparum) interaction inhibition. AlphaScreen AMA1-biotinylated RON2 peptide binding. Potency, µM (titrated, usually from 58.2 µM), actives largely listed as inhibitors. hit rate 0.2% among 360,000; further: nearly all actives have a fitted effect of over 45% in size
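AMA1 (3D7) with his tag at 25 nM final met compounds first, then biotinylated RON2 peptide at 25 nM; detection used donor plus acceptor beads, 10 µg/mL apiece, read by AlphaScreen after 30 min at room temperature.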
Pf growth 48h: inhibits P. falciparum growth in the first generation, 48 h. Potency, µM (highest dose often 28.7 µM), most hits filed as inhibitors. hit rate 5.9% among 310,000. P. falciparum luciferase growth in erythrocytes, 48 h. AID 504832
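In quantitative HTS format, infected erythrocytes bearing luciferase-reporter parasites were treated for a single generation at 37 C. Luminescence after adding detection reagent served as the growth measure.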
CHX counter: counter-screen hit for Shiga toxin inhibitors, cycloheximide; cell reporter, cycloheximide protein synthesis inhibition counterscreen; max response, %; hit rate 12% among 300,000; AID 2314; in the data active means max response mostly above about 13%, no sharp cut-off; inactive means mostly below about 14%; further: read at 38.3 µM for the half of the compounds with a filed dose
Of the large screens only hits and unclear results are named; the others gave an inactive call. Unless noted, the call rests on the fitted dose curve; in most records, active means well fitted curve in the direction sought with a large enough effect; inconclusive means small, poorly fitted or top-dose-only effect, or another doubt; inactive means no such curve, though single readings can be large; an effect the other way counts as inactive or inconclusive.

COc1cc(C2C(C#N)=C(N)OC3=C2C(=O)CCC3)cc(OC)c1OC(=O)N1CCOCC1 (centres undefined)	Pf growth 96h 4.7µM
Cc1c(Cl)cccc1NC(=S)NCC(C)C	Pf growth 96h 3.3µM, Pf growth 48h inconclusive
COc1ccc(OCC(=O)NNC(=O)c2cccc(O)c2)cc1	Pf growth 96h inconclusive
COCCCN1C(=O)c2ccc(C(=O)Nc3cccc(OC)c3)cc2C1=O	Shiga inhibitor 53, CHX counter 37
COc1ccc(N(CC(=O)NC2CCCC2)C(=O)Cn2nnc(-c3ccc(OC)c(OC)c3)n2)c(OC)c1	Pf growth 96h inconclusive, HCV inh inconclusive, Pf growth 48h inconclusive
COc1ccc(OCCSc2nc(C)nc3ccccc23)cc1	HCV inh inconclusive, AMA1-RON2 inh inconclusive, Pf growth 48h inconclusive, CHX counter 43
Cc1cccc(C)c1N1C(=O)CCC(C)(C)C1=O	none
CN1c2ccccc2N(C)C1c1ccc2c(c1)OCO2	Pf growth 48h 4.7µM
Cc1ccc2nc(CN(C)C(=O)[C@H]3O[C@@H](n4ccc(N)nc4=O)[C@H](O)[C@@H]3O)[nH]c2c1	none (no result: Pf growth 96h, Shiga inhibitor, HCV inh, Pf growth 48h, CHX counter)
Cc1ccc2nc(N/N=C/c3ccco3)cc(C)c2c1	Shiga inhibitor 71.6, HCV inh inconclusive, Pf growth 48h inconclusive, CHX counter 50.7
Cc1cc(N)n(-c2ccc(C)c(C)c2)n1	Shiga inhibitor 62, CHX counter 27
Cc1cc(N)n(-c2ccc([N+](=O)[O-])cc2)n1	HCV inh inconclusive
C#CCn1c(S(=O)(=O)Cc2ccccc2Cl)nc(-c2ccccc2)c1-c1ccccc1	Pf growth 96h inconclusive, Pf growth 48h 8.3µM
Clc1ccc(OCCCc2nc(-c3cccnc3)no2)c(Cl)c1	Pf growth 96h 9.3µM
Cc1ccc(N(CC(=O)NC(C)(C)C)C(=O)CNC(=O)c2cccs2)c(C)c1	Pf growth 48h 8.28µM
Cc1cc(N/N=C/c2ccc([N+](=O)[O-])o2)nc2ccccc12	Pf growth 96h 5.86µM, Shiga inhibitor 48.1, HCV inh 10µM, Pf growth 48h 4.65µM, CHX counter 15.4
CCC(=O)Nc1c(C)nn(-c2ccc(C)c(C)c2)c1C	Shiga inhibitor 65, CHX counter 22
CCOC(=O)Nc1ccc(NS(=O)(=O)c2ccc(C)cc2)cc1	HCV inh inconclusive
O=C(Cn1ncc(Cl)c(Cl)c1=O)c1ccc2c(c1)OCCO2	HCV inh 2µM (no result: Pf growth 96h, Shiga inhibitor, Pf growth 48h, CHX counter)
CCCCCCC(C)(C)c1ccc([C@@H]2C[C@H](O)CC[C@H]2CCCO)c(O)c1	Pf growth 96h 5.2µM, HCV inh inconclusive, Pf growth 48h 4.7µM (no result: Shiga inhibitor, CHX counter)
COc1cccc2c(=O)n(CC(=O)NCCc3ccccc3)ccc12	Pf growth 96h 3.3µM, Pf growth 48h 1.9µM
COc1ccc(C)cc1NC(=O)C(c1ccccc1)N1CCN(CC(=O)N2CCCC2)CC1 (centres undefined)	Pf growth 96h 12µM, HCV inh inconclusive, Pf growth 48h 12µM (no result: Shiga inhibitor, CHX counter)
Cc1ccc(-c2cc(-c3ccccc3)cc(-c3ccccc3)[n+]2-c2ccc(C(=O)O)cc2)cc1	Pf growth 96h inconclusive, Pf growth 48h inconclusive (no result: Shiga inhibitor, CHX counter)
O=C(Cn1nnc(-c2ccc(Cl)cc2)n1)NC1CCN(Cc2ccccc2)CC1	Pf growth 96h inconclusive, HCV inh inconclusive
CCn1c(SCC(=O)Nc2sccc2C(N)=O)nnc1C1CC1	none (no result: Shiga inhibitor, CHX counter)
Cc1nccn1CCOc1ccc(Cl)cc1	none (no result: Shiga inhibitor)
COCCNC(=O)C1CCCN(C(=O)c2ccc3ccccc3n2)CC1 (centres undefined)	none (no result: Pf growth 96h, Shiga inhibitor, HCV inh, Pf growth 48h, CHX counter)
Cc1ccc(C(C)C)cc1OCCn1cncn1	none
O=C(NCC1CCCO1)c1cn(Cc2ccccc2Cl)nc1-c1ccccc1 (centres undefined)	none (no result: Shiga inhibitor, CHX counter)
Cc1cccc(CSc2nnc(-c3ccco3)o2)c1	Pf growth 96h inconclusive, Shiga inhibitor 89, CHX counter 32
Cc1ccc(/C=N/NC(=O)c2cc(-c3ccncc3)nc3ccccc23)o1	none
c1cc2n(c1)-c1c(ccc3c1OCO3)CNC2c1ccc2c(c1)OCO2 (centres undefined)	HCV inh inconclusive, AMA1-RON2 inh inconclusive, Pf growth 48h inconclusive
c1ccc(Cn2c(SCCN3CCOCC3)nnc2-c2cccnc2)cc1	Pf growth 96h 10µM (no result: Pf growth 48h)
CCc1cccc(Nc2c([N+](=O)[O-])cc(C(=O)N3CC(=O)Nc4ccccc43)cc2[N+](=O)[O-])c1	Pf growth 96h inconclusive, HCV inh 14µM, AMA1-RON2 inh inconclusive, Pf growth 48h inconclusive
COc1ccc(OCCSc2ncccn2)cc1	Pf growth 96h inconclusive, Shiga inhibitor 113, AMA1-RON2 inh inconclusive, CHX counter 46
Clc1ccc(COC(Cn2ccnc2)c2ccc(Cl)cc2Cl)cc1 (centres undefined)	Pf growth 96h 1.9µM, HCV inh inconclusive, Pf growth 48h 2.1µM
CCOC(=O)N1CCN(C(=O)/C=C/c2ccc(C(C)(C)C)cc2)CC1	none
CCN(CC)C(=O)CSc1nnc(-c2ccccc2)o1	none (no result: Pf growth 96h)
C[C@@H](CN1C2=NC[C@H](Cc3ccc(O)cc3)N2C[C@H]1Cc1ccc(O)cc1)NC(=O)CCC1CCCCC1	Pf growth 96h 1.65µM, Pf growth 48h 7.38µM
COc1cc2[nH]c(=O)n(CCCC(=O)NCCc3ccccc3)c(=O)c2cc1OC	Pf growth 96h 5.2µM, HCV inh inconclusive, Pf growth 48h inconclusive
Cc1cc(NS(=O)(=O)c2ccc(NC(=O)CSc3nc4ncccc4[nH]3)cc2)nc(C)n1	none
Cc1cc(OC(C)C(=O)N2C[C@H]3C[C@@H](C2)c2cccc(=O)n2C3)c2c(C)c(C)c(=O)oc2c1 (some centres undefined)	Pf growth 96h inconclusive
COCCCN1C(=O)c2ccc(C(=O)NCCc3ccccc3)cc2C1=O	Shiga inhibitor 95, CHX counter 45
C#Cc1ccccc1OCCCN1CCC(C(O)(c2ccccc2)c2ccccc2)CC1	none (no result: Pf growth 96h, Shiga inhibitor, HCV inh, Pf growth 48h, CHX counter)
CC(=O)Oc1cccc(NC(=O)c2ccc3c(c2)C(=O)N(CC(C)C)C3=O)c1	Shiga inhibitor 128, CHX counter 28
Clc1ccccc1OCc1nc(-c2ccccn2)no1	Shiga inhibitor 70, HCV inh inconclusive, CHX counter 33 (no result: Pf growth 96h)
Cc1ccc(-n2ccnc2SCC(=O)N(CC(C)C)C2CCS(=O)(=O)C2)c(C)c1 (centres undefined)	Pf growth 96h 4.1µM, Pf growth 48h inconclusive
COc1ccc(C[C@@H]2CN3C(=NC[C@@H]3C)N2C[C@H](C)NC(=O)CCC2CCCCC2)cc1	Pf growth 96h inconclusive, Pf growth 48h inconclusive
COc1ccc(C)cc1NC(=O)C(c1ccccc1)N1CCN(CC(=O)N2CCOCC2)CC1 (centres undefined)	Pf growth 96h inconclusive, Pf growth 48h 9.3µM (no result: Shiga inhibitor, CHX counter)
CCOC(=O)c1sc(SCC(=O)Nc2ccc(N(C)C)cc2)nc1N	Pf growth 96h inconclusive
O=C1/C(=C\c2ccncc2)N2CCC1CC2	none
O=C1Cc2cc(NS(=O)(=O)c3ccc(Cl)cc3)cc3c2N1CCC3	none (no result: Shiga inhibitor, CHX counter)
CCC(CO)Nc1ccn2nc(-c3cccs3)cc2n1 (centres undefined)	none (no result: Pf growth 96h, Shiga inhibitor, HCV inh, Pf growth 48h, CHX counter)
O=C(Nc1nc(-c2cccc([N+](=O)[O-])c2)cs1)C(c1ccccc1)c1ccccc1	Pf growth 48h inconclusive
